Data: PubChem BioAssay (NCI)
Values joined by “and” are separate entries in the source; they are usually repeats but may differ in a detail not shown here. Identical values can stand only once. About 79,000 compounds went through this panel and 15% of them were active in at least one assay; those are over-represented in the sample as a whole. More than one record can exist for a structure, and the calls need not agree. Active and inactive are the calls of the source. No stated cut-off is given here; in the data, active means growth inhibition above about 70%; inactive means the rest.

How the values were obtained:
[1] = NCI Yeast Anticancer Drug Screen. Data for the rad50 strain (AID 155);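 further: 0% = growth of vehicle-only cultures of the same strain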; settings: S. cerevisiae rad50 strain growth inhibition, stronger effect = higher value
Outline: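 Inhibition values express reduced yeast growth in compound-treated cultures relative to vehicle-treated controls.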

[2] = NCI Yeast Anticancer Drug Screen. Data for the mec2-1 strain (AID 157); settings: S. cerevisiae mec2-1 strain, stronger effect = higher value
Outline: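 mec2-1 yeast strain, carrying an alteration in DNA damage repair or cell cycle control, was exposed to compounds; growth inhibition was measured relative to vehicle-treated controls.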

[3] = NCI Yeast Anticancer Drug Screen. Data for the sgs1 mgt1 strain (AID 161);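 further: 0% = growth of cultures given vehicle only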; settings: S. cerevisiae sgs1 mgt1 strain, stronger effect = higher value
Outline: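 Growth of a repair-deficient yeast mutant was monitored after compound treatment and expressed as inhibition relative to vehicle-treated cultures.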

[4] = NCI Yeast Anticancer Drug Screen. Data for the cln2 rad14 strain (AID 165);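 further: 0% = growth equal to vehicle treated cultures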; settings: S. cerevisiae cln2 rad14 strain, stronger effect = higher value
Outline: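 Yeast carrying cln2 and rad14 alterations (cell cycle control and DNA damage repair) were exposed to compounds. Growth inhibition was measured against vehicle-treated controls.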

[5] = NCI Yeast Anticancer Drug Screen. Data for the bub3 strain (AID 167); settings: S. cerevisiae bub3 mutant strain, stronger effect = higher value
Outline: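 Steps: expose the mutant yeast strain to compound; grow alongside vehicle-treated cultures; measure growth; express inhibition against the vehicle cultures.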

[6] = NCI Yeast Anticancer Drug Screen. Data for the mlh1 rad18 strain (AID 175); settings: S. cerevisiae mlh1 rad18 strain growth inhibition, stronger effect = higher value
Outline: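 Growth inhibition of the yeast strain was measured after compound exposure and expressed relative to vehicle-treated controls. The strain carries defined defects in DNA damage repair.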

[7] = at 5.0 µM (retest, dose inferred, filed as 0.5)
[8] = at 50.0 µM (retest, dose inferred, filed as 5.0)

Row | SMILES | growth inhibition [1, 7] | growth inhibition [1, 8] | growth inhibition ([1]; at 50.0 µM) | growth inhibition [2, 7] | growth inhibition [2, 8] | growth inhibition ([2]; at 50.0 µM) | growth inhibition [3, 7] | growth inhibition [3, 8] | growth inhibition ([3]; at 50.0 µM) | growth inhibition [4, 7] | growth inhibition [4, 8] | growth inhibition ([4]; at 50.0 µM) | growth inhibition [5, 7] | growth inhibition [5, 8] | growth inhibition ([5]; at 50.0 µM) | growth inhibition [6, 7] | growth inhibition [6, 8] | growth inhibition ([6]; at 50.0 µM)
1 | CC(C)(Cc1nocc1C(C)(C)CC#N)c1cc(CC(C)(C)C2(C)OCCO2)no1 | -4% (inactive) | 0% (inactive) | -9.6% (inactive) | 0% (inactive) | -1% (inactive) | 9.45% (inactive) | -8% (inactive) | 1% (inactive) | -7.8% (inactive) | 2% (inactive) | -6% (inactive) | 25.3% (inactive) | -7% (inactive) | -6% (inactive) | -47.8% (inactive) | -3% (inactive) | -4% (inactive) | -9.8% (inactive)
2 | O=NC1C(Br)C2CC1C1C(Cl)C(Cl)CC21 (stereo unspecified) | 6% (inactive) | 10% (inactive) | 58.7% (inactive) | 12% (inactive) | 13% (inactive) | 29.9% (inactive) | -5% (inactive) | 6% (inactive) | 76.8% (active) | -2% (inactive) | -7% (inactive) | 44.1% (inactive) | 1% (inactive) | -6% (inactive) | 10.1% (inactive) | 25% (inactive) | 66% (inactive) | 49.2% (inactive)
3 | O=C(NO)c1cccnc1 | 2% (inactive) | 3% (inactive) | 66.3% (inactive) | 2% (inactive) | -1% (inactive) | 16.1% (inactive) | -4% (inactive) | -3% (inactive) | 29.1% (inactive) | 1% (inactive) | 0% (inactive) | 14.8% (inactive) | 4% (inactive) | -2% (inactive) | 11.8% (inactive) | 3% (inactive) | 5% (inactive) | 16.4% (inactive)
4 | O=C1/C(=C\c2ccc([N+](=O)[O-])cc2)Sc2scc(-c3ccc(O)c(O)c3)[n+]21 | 6% (inactive) | 93% (active) | 83.2% (active) | -10% (inactive) | 95% (active) | 93.8% (active) | 14% (inactive) | 96% (active) | 94.9% (active) | -4% (inactive) | 93% (active) | 71.1% (active) | -19% (inactive) | 98% (active) | 92.5% (active) | 23% (inactive) | 97% (active) | 90.8% (active)
5 | NNc1c2ccccc2nc2ccccc12 | 9% (inactive) | 79% (active) | 21.1% (inactive) and 95.8% (active) | 6% (inactive) | 43% (inactive) | 18.4% (inactive) and 85.8% (active) | 1% (inactive) | 47% (inactive) | -10% (inactive) and 94% (active) | 4% (inactive) | 38% (inactive) | -19.1% (inactive) and 92.5% (active) |  |  |  | 2% (inactive) | 86% (active) | 8.4% (inactive) and 96.8% (active)
6 | CCC1CCCC(=O)C1 (stereo unspecified) | 2% (inactive) | 2% (inactive) | 89.2% (active) | -1% (inactive) | -5% (inactive) | 53.6% (inactive) | 0% (inactive) | -1% (inactive) | 14.1% (inactive) | 3% (inactive) | 1% (inactive) | 36.2% (inactive) | 2% (inactive) | 2% (inactive) | 99.4% (active) | -2% (inactive) | 0% (inactive) | 91.8% (active)
7 | COC(=O)c1nnn(-c2ccc(S(N)(=O)=O)cc2)c1N | -9% (inactive) | -16% (inactive) | 36.6% (inactive) | -4% (inactive) | -10% (inactive) | 19.6% (inactive) | -9% (inactive) | -20% (inactive) | 53.5% (inactive) | 1% (inactive) | 1% (inactive) | 18.7% (inactive) | -22% (inactive) | -7% (inactive) | -4.45% (inactive) | -13% (inactive) | -23% (inactive) | 64.9% (inactive)
8 | Cc1cc(NS(=O)(=O)c2ccc(N=Nc3cc(N=Nc4ccc(S(=O)(=O)Nc5cc(C)nc(C)n5)cc4)c4c(NC(=O)C(Cl)Cl)cccc4c3OC(=O)C(Cl)Cl)cc2)nc(C)n1 (tested in a mixture with another compound) | 16% (inactive) | 76% (active) | 29.9% (inactive) and 73.2% (active) | 15% (inactive) | 92% (active) | -17.1% (inactive) and 81.5% (active) | 8% (inactive) | 79% (active) | -23.1% (inactive) and 69.2% (inactive) | 16% (inactive) | 80% (active) | -3.85% (inactive) and 41.8% (inactive) | 21% (inactive) | 90% (active) | -21.5% (inactive) and 77.2% (active) | 21% (inactive) | 70% (active) | -56.5% (inactive) and 81.5% (active)
9 | C[C@@H](O)[C@H]1CC[C@H]2[C@@H]3CCC4=C/C(=N/O)CC[C@]4(C)[C@H]3CC[C@]12C | 36% (inactive) | 51% (inactive) | 7.4% (inactive) | 15% (inactive) | 20% (inactive) | 22.2% (inactive) | 44% (inactive) | -34% (inactive) | 36.1% (inactive) | 16% (inactive) | 78% (active) | -0.05% (inactive) |  |  |  | 54% (inactive) | 68% (inactive) | 36.1% (inactive)
10 | NC1=C(Cl)C(=O)c2ccccc2C1=O | 6% (inactive) and 9% (inactive) | 97% (active) and 99% (active) | 87.5% (active) and 98.2% (active) | 0% (inactive) and -30% (inactive) | 93% (active) and 98% (active) | 79.8% (active) and 93.6% (active) | 7% (inactive) and 10% (inactive) | 95% (active) and 97% (active) | 91.4% (active) and 97.8% (active) |  |  |  | 16% (inactive) and 7% (inactive) | 97% (active) and 98% (active) | 84.3% (active) and 95.5% (active) | 8% (inactive) and 7% (inactive) | 96% (active) and 98% (active) | 88.5% (active) and 95.5% (active)
11 | CN(C)CCCN=c1c2ccccc2n(O)c2cccc([N+](=O)[O-])c12 | 6% (inactive) | 2% (inactive) | 72.5% (active) | 23% (inactive) | -4% (inactive) | 26.8% (inactive) |  |  |  | 11% (inactive) | 8% (inactive) | 22.4% (inactive) | 9% (inactive) | -10% (inactive) | 45.4% (inactive) | 7% (inactive) | 6% (inactive) | -31.7% (inactive)
12 | c1cc2c3c(c1)c1cc4c(cc1c[n+]3CC2)OCO4 | 14% (inactive) | 38% (inactive) | 89.9% (active) | 23% (inactive) | 36% (inactive) | 92.5% (active) |  |  |  | 13% (inactive) | 18% (inactive) | 90.8% (active) | 2% (inactive) | 20% (inactive) | 90.8% (active) | 25% (inactive) | 51% (inactive) | 90.9% (active)
13 | C=C(C)C(=O)Oc1ccc(N=Nc2ccccc2)ccc1=O | 2% (inactive) | 89% (active) | 95.3% (active) | 5% (inactive) | 93% (active) | 81% (active) |  |  |  | 4% (inactive) | 77% (active) | 59.9% (inactive) | -2% (inactive) | 86% (active) | 81.8% (active) | 12% (inactive) | 96% (active) | 94.5% (active)
14 | O=C1c2ccccc2C(=O)c2cc(S(=O)(=O)O)ccc21 | 3% (inactive) | 27% (inactive) | 73% (active) and 25.7% (inactive) | 1% (inactive) | 26% (inactive) | 36.2% (inactive) and 36.1% (inactive) | 6% (inactive) | 42% (inactive) | 67.7% (inactive) and 37% (inactive) |  |  |  | 0% (inactive) | 22% (inactive) | 67.3% (inactive) and 44.7% (inactive) | 7% (inactive) | 41% (inactive) | 77.7% (active) and 19.6% (inactive)
15 | O=C1c2cccc(O)c2C(=O)c2cccc(O)c21 | 6% (inactive) | 17% (inactive) | 20.7% (inactive) and 33.4% (inactive) | 9% (inactive) | 17% (inactive) | 12.1% (inactive) and 22.7% (inactive) | 0% (inactive) | 7% (inactive) | 18.1% (inactive) and 82.8% (active) |  |  |  | 4% (inactive) | 1% (inactive) | 6% (inactive) and 30.1% (inactive) | 7% (inactive) | 39% (inactive) | 6.5% (inactive) and 76.8% (active)
16 | Clc1ccc(CN2CCCN(Cc3ccc(Cl)cc3)C2c2cc3ccccc3c3ccccc23)cc1 | 49% (inactive) | 99% (active) | 70% (active) | 19% (inactive) | 98% (active) | 68.5% (inactive) | 38% (inactive) | 98% (active) | 87.8% (active) |  |  |  | 22% (inactive) | 98% (active) | 98.7% (active) | 45% (inactive) | 98% (active) | 89.2% (active)
17 | CCOC(=O)[C@H]1Nc2ccc([N+](=O)[O-])cc2C2c3ccccc3CC21 (stereo partly specified) | 32% (inactive) | 91% (active) | 80.3% (active) | -11% (inactive) | 48% (inactive) | 87.8% (active) | 24% (inactive) | 93% (active) | 91.2% (active) | 8% (inactive) | 91% (active) | 86.3% (active) |  |  |  | 17% (inactive) | 90% (active) | 84% (active)
